NS1 function inh: qHTS Assay for Inhibitors of Influenza NS1 Protein Function; Potency, µM (series often up to 46.1 µM), inactives show at the top dose activity, positive = more growth; actives 0.4% (n = 270,000); AID 2326, 2010; calls by dose curve; further: actives are rising curves; nearly all actives have a fitted effect of over 50% in size
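Compounds were scored for reversing the slow growth caused by influenza A NS1 in S. cerevisiae, measured by optical density at 600 nm. Assay medium contained 2% galactose at pH 6.0; NS1-free yeast of the same strain were the positive control.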
HCV inh: qHTS Assay for Inhibitors of Hepatitis C Virus (HCV) | Huh7.5.1 HCVcc-Cre infection, luciferase reporter, 44 h | Potency, µM (doses to about 41.8 µM), without a hit: at the top dose activity change, negative = inhibition, actives largely listed as inhibitors | actives 3.4% (n = 340,000); further: on the % scale 0 is the no-effect control and ±100 the full control effect
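Cells seeded at 1,000/well and cultured 4 h, then compounds added followed by HCVcc-Cre virus (~0.5 moi). After 44 h further culture, luciferase substrate was added, plates held 15 min at room temperature, and luminescence read for 15 sec.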
SARS PLpro yeast: qHTS of Yeast-based Assay for SARS-CoV PLP. S. cerevisiae expressing SARS-CoV PLpro, growth rescue. Potency, µM (highest dose often 32.9 µM), for the others: at the highest dose activity, positive = growth rescue, actives largely listed as activators. actives 0.19% (n = 330,000). AID 485353, 2010; calls by dose curve; further: 0% is about no effect; nearly all actives have a fitted effect of over 55% in size
Pf growth 96h: Primary qHTS for delayed death inhibitors of the malarial parasite plastid, 96 hour incubation. Potency, µM (titrated, usually from 28.7 µM), for inactives: at the highest dose activity change, negative = inhibition, actives largely listed as inhibitors. AID 504834, 2011. P. falciparum luciferase reporter growth, 96 h. actives 6.9% (n = 320,000); further: on the % scale 0 is the no-effect control and ±100 the full control effect
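P. falciparum expressing integrated firefly luciferase grown in erythrocytes (2% hematocrit, 0.05% parasitemia final) with compounds for 96 hours at 37 C, 5% CO2. Growth inhibition read as loss of luminescence after adding luciferase detection reagent.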
AMA1 RON2 block: qHTS for Inhibitors of AMA1-RON; Towards Development of Antimalarial Drug Lead: Primary Screen | Plasmodium falciparum AMA1 (3D7) - RON2 peptide interaction | AlphaScreen AMA1-biotinylated RON2 peptide binding | Potency, µM (highest dose often 58.2 µM), for inactives: top-dose activity change, negative = inhibition, actives largely listed as inhibitors | actives 0.2% (n = 360,000);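 further: 0% = vehicle wells and -100% = peptide control; nearly all actives have a fitted effect of over 45% in size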
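AMA1 (3D7) with his tag at 25 nM final met compounds first, then biotinylated RON2 peptide at 25 nM; detection used donor plus acceptor beads, 10 µg/mL apiece, read by AlphaScreen after 30 min at room temperature.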
Pf growth 48h: Primary qHTS for delayed death inhibitors of the malarial parasite plastid, 48 hour incubation; P. falciparum luciferase growth in erythrocytes, 48 h; Potency, µM (doses to about 28.7 µM), for the others: top-dose activity change, negative = inhibition, most hits filed as inhibitors; actives 5.9% (n = 310,000); AID 504832, 2011; further: on the % scale 0 is the no-effect control and ±100 the full control effect
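Firefly luciferase activity from engineered P. falciparum reports growth; inhibitors lower the luminescent signal. Cultures contained 2% hematocrit erythrocytes at 0.1% final parasitemia.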
* = called active by the depositor; ? = inconclusive; / = no result shown; [ ] = remark or other dose. In the library only some 12% were active in any assay of this set; here they are far more common. Unless noted, the call rests on the fitted dose curve; in most records, active means well fitted curve in the direction sought with a large enough effect; inconclusive means small, poorly fitted or top-dose-only effect, or another doubt; inactive means no such curve, though single readings can be large; an effect the other way counts as inactive or inconclusive. Potency means the concentration at half of the fitted maximal effect.

SMILES	NS1 function inh	HCV inh	SARS PLpro yeast	Pf growth 96h	AMA1 RON2 block	Pf growth 48h
O=C(Nc1cccc(F)c1)C1CCCN(c2cnccn2)C1 (centres undefined)	3.2%	12.5%	-12.8%	1.3%	-3.8%	5.8%
O=[N+]([O-])c1cccc(COc2cccc(CN3CCCC3)c2)c1	/	?	/	/	-2.3%	/
Cc1ccsc1/C=C/c1ccc2cccc(O)c2n1	-179.5%	12.6µM*	-16.2%	74.3%	56.8%	/
Cc1nc(-c2ccc(C(=O)N3CCCC3)cc2)cs1	/	9.6%	-5.7%	-13.5%	-1.4%	235.4%
CC(O)/C=C/c1ccc2ccccc2n1 (centres undefined)	-34.7%	11.2µM*	-7.6%	/	2.8%	-19.2%
Cc1nn(C)c(C)c1CN(C)S(=O)(=O)c1ccc2ccccc2c1	7.8%	?	28.9%	?	0.0%	13.1µM*
O=C(COc1cc(F)ccc1[N+](=O)[O-])Nc1cccc(S(=O)(=O)NC2=NCCC2)c1	/	-3.4%	1.1%	29.9%	-3.2%	-26.5%
CCN1CCN(c2ccc(N3CCN(S(=O)(=O)c4cc([N+](=O)[O-])ccc4C)CC3)nn2)CC1	/	-20.1%	-3.6%	?	-2.7%	10.4µM*
CCC(C)c1ccc(O)c(NC(=S)NC(=O)c2cccnc2)c1 (centres undefined)	-3.4%	-8.3%	-3.7%	26.5%	104.0%	?
CSCCC(C(=O)N1CC2(C)CC1CC(C)(C)C2)N1C(=O)c2ccccc2C1=O (centres undefined)	-12.5%	2.8%	2.6%	13.1µM*	-0.6%	-21.9%
CCN(CC)CCCNC(=O)CSc1nc2c(c(C(F)(F)F)n1)CCc1ccccc1-2	-0.9%	15.8µM*	-0.1%	11.8%	-9.8%	?
COc1ccc(OC)c(/C=C/c2ccc3cccc(O)c3n2)c1	-10.2%	/	-5.0%	38.8%	/	4.15µM*
COc1ccc(Cl)cc1NC(=O)CN1CCC(n2nnc3cc(C)ccc32)CC1	-56.5%	5.01µM*	-6.3%	8.1%	-2.5%	?
Cn1c(Cn2c(=O)sc3ccccc32)nnc1SCC(=O)Nc1cccc(Cl)c1	-4.6%	-7.6%	5.3%	?	1.4%	-6.6%
C/C(O)=c1/cnc2nc3ccccc3n2c1=O	/	11.7%	1.7%	28.8%	-6.5%	74.4%
CN(Cc1ccccc1)CC1C2CCC(C2)C1O (centres undefined)	/	11.7%	/	/	17.5%	/
CC(C)CC1Nc2ncnc(N3CCN(c4ccccc4)CC3)c2N(Cc2ccc(Br)cc2)C1=O (centres undefined)	/	?	1.3%	5.86µM*	-14.2%	2.94µM*
OCCc1c[nH]c2ccc(C(F)(F)F)cc12	-11.6%	?	-13.1%	17.4%	-0.6%	-34.3%
O=C(N/N=C/c1ccc(-c2cccc(C(F)(F)F)c2)o1)c1cccc(F)c1	6.1%	?	-17.3%	?	24.9%	11.7µM*
O=[N+]([O-])c1ccc(N2CCN(C(=S)NC3CCCCC3)CC2)cc1	7.5%	-23.5%	-9.0%	121.2%	-6.3%	0.522µM*
Cc1ccc(S(=O)(=O)Cn2nnnc2C(C(C)C)N2CCN(c3nc4ccccc4s3)CC2)cc1 (centres undefined)	-2.4%	?	-4.0%	?	-1.9%	4.65µM*
CC1Cc2ccccc2N1C(=O)COc1ccc2c(c1)OCO2 (centres undefined)	/	-12.0%	-9.1%	-2.8%	14.4%	12.9%
COc1cc(/C=N/NC(=O)c2cccnc2)ccc1OCC(=O)Nc1c(C)cc(C)cc1C	29.0%	-4.4%	-13.0%	0.6%	-25.3%	-11.1%
CCN(CC)c1ccc(/C=N/OCC(=O)N2CCCc3ccccc32)cc1	-15.3%	-26.5%	-19.2%	9.5%	28.2µM*	-6.8%
O=C(NCc1ccco1)c1ccc(Cn2c(=O)c3ccccc3n(Cc3ccc(Cl)cc3)c2=O)cc1	2.9%	11.2µM*	-2.7%	-30.4%	0.9%	11.7µM*
SMILES	NS1 function inh	HCV inh	SARS PLpro yeast	Pf growth 96h	AMA1 RON2 block	Pf growth 48h
O=C(CN1C(=O)NC2(CCCCC2)C1=O)NCC(=O)Nc1ccc(F)c(F)c1	/	3.1%	1.6%	-14.6%	-13.8%	0.0%
CSc1nc(N)c2ncn([C@@H]3O[C@H](COP(=O)(O)OP(=O)(O)O)[C@H](O)[C@H]3O)c2n1	3.8%	/	/	/	/	/
Cc1ccc(/C=C/C(=O)N2CCN(Cc3ccccc3)CC2)o1	10.7%	17.8%	-9.8%	402.3%	5.1%	-0.1%
COc1ccccc1C(=O)NNC(=O)c1sccc1-n1cccc1	3.5%	-9.8%	0.0%	28.8%	1.9%	16.0%
Cc1ccc(/C=C/C(=O)N2CCN(S(=O)(=O)c3c(C)c(C)cc(C)c3C)CC2)o1	17.9%	6.3%	-58.7%	?	-13.0%	7.38µM*
Cc1ccc(S(=O)(=O)N2CCOC2C(Cl)(Cl)Cl)cc1 (centres undefined)	-11.0%	3.2%	-2.3%	13.8%	0.0%	8.28µM*
CCCCCN(C(=O)CCC(=O)OCc1cccc(Br)c1)c1c(N)n(CCCC)c(=O)[nH]c1=O	/	?	4.5%	?	-0.9%	?
O=c1c(Oc2ccccc2Br)c(C(F)(F)F)oc2c(CN3CCCC3)c(O)ccc12	-0.3%	13.9%	-7.7%	2.08µM*	?	10.4µM*
CC1CCN(S(=O)(=O)c2ccc(C(=O)NCc3ccc4c(c3)OCO4)cc2)CC1	-5.0%	-25.5%	0.7%	/	-12.6%	3.6%
Cc1cc(=O)oc2cc(OCC(=O)N3CCN(C(=O)C4COc5ccccc5O4)CC3)ccc12 (centres undefined)	-14.9%	17.8µM*	2.7%	13.1µM*	1.4%	?
Cc1ccc2c(c1)c1c(n2C)C(C(N)=O)CCC1 (centres undefined)	-3.4%	?	-8.4%	24.2%	-8.8%	2.9%
COC(=O)c1ccc(N)cc1O	3.8%	-2.7%	-5.3%	10.4µM*	3.4%	/
Cc1onc(-c2c(F)cccc2Cl)c1-c1nnc(-c2ccc(C(F)(F)F)cc2)o1	?	-41.6%	-0.6%	8.28µM*	6.5%	8.28µM*
CCN(CC)CCNC(=O)Cn1cnc2sc(C)c(S(=O)(=O)N3CC(C)CC(C)C3)c2c1=O (centres undefined)	-14.8%	-1.4%	-3.0%	-19.6%	1.9%	0.5%
CC(C)(C)n1ncc2c(=O)n(CC(=O)NCc3ccc(F)cc3)cnc21	7.1%	-15.4%	?	13.1µM*	5.2%	281.0%
CCOc1ccc(OCc2ccc(C(=O)NN=Cc3ccc[nH]3)cc2)cc1	/	0.562µM*	-4.4%	/	51.5%	/
O=C(CN1CCN(S(=O)(=O)c2ccc3c(c2)OCCCO3)CC1)N1CCc2ccccc21	/	/	/	/	-12.2%	/
CCCNC(=O)c1cc(C2CCCCN2C(=O)CCCc2ccccc2)on1 (centres undefined)	/	/	/	/	2.3%	/
Cc1cc(C)cc(N(C(=O)c2sc(C)nc2C)C(C(=O)NCc2ccco2)c2ccccc2)c1 (centres undefined)	-4.7%	22.6%	1.6%	11.7µM*	-3.2%	?

Screens (PubChem BioAssay)
